We go through 2 molecules from PubChem BioAssay (EPA / NIEHS).

Each structure is given as a SMILES string. Values joined by “and” are separate entries in the source; they are usually repeats but may differ in a detail not shown here. Equal values may be shown once. A structure can be active in one record and inactive in another. Active and inactive are the calls of the source. How the source made its calls: active means hit-call score of the fitted dose curve at least 0.9, where 1 is the maximum; inactive means score below 0.9.

Read-out in assay [1]: Macrophage colony-stimulating factor (MCSF), CSF1 (gene 1435)
Kind of assay: BSK_hDFCGF_MCSF: BioMAP Diversity Plus: hDFCGF Assay for Macrophage colony-stimulating factor (MCSF) Biomarker Activity (AID 2283060). As to conditions: primary human foreskin fibroblasts; actives raise or lower the signal. The gist of the method: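 Human foreskin primary fibroblasts were treated with test chemical for 24 h, and M-CSF was then measured by ELISA. Data were fitted bidirectionally against DMSO as the negative control and activity baseline.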

Assay [2] in a line: BSK_hDFCGF_SRB: Viability Assessment in the BioMAP Diversity Plus: hDFCGF Assay (AID 2283061).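 Further: cells exposed to compound for 24 h before the read.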 As to conditions: primary human foreskin fibroblasts. An outline of the steps: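 Human foreskin primary fibroblasts were treated with compound and assessed 24 h after dosing. Total protein was measured by sulforhodamine B staining (0.1% SRB after 10% TCA fixation, 560 nm read) as a cytotoxicity marker, with bidirectional fitting against DMSO baseline.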

Read-out in assay [3]: TIMP metallopeptidase inhibitor 1 (TIMP1), TIMP1 (gene 7076)
Description: BSK_hDFCGF_TIMP1: BioMAP Diversity Plus: hDFCGF Assay for TIMP metallopeptidase inhibitor 1 (TIMP1) Biomarker Activity (AID 2283062). As to conditions: primary human foreskin fibroblasts; actives raise or lower the signal. The gist of the method:
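Primary human foreskin fibroblasts in the hDFCGF system were dosed with compound for 24 h, then TIMP-1 was measured by ELISA. Activity was fitted bidirectionally relative to DMSO control; parallel SRB staining assessed cytotoxicity.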

Read-out in assay [4]: Monokine induced gamma interferon (MIG), CXCL9 (gene 4283)
Description: BSK_hDFCGF_MIG: BioMAP Diversity Plus: hDFCGF Assay for Monokine induced gamma interferon (MIG) Biomarker Activity (AID 2283063). As to conditions: primary human foreskin fibroblasts; actives raise or lower the signal. The gist of the method: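 ELISA read-out of MIG from primary human dermal fibroblasts 24 h post-dosing. Gain or loss of signal fitted bidirectionally, DMSO as baseline.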

Read-out in assay [5]: Matrix Metallopeptidase 1 (MMP1), MMP1 (gene 4312)
Kind of assay: BSK_hDFCGF_MMP1: BioMAP Diversity Plus: hDFCGF Assay for Matrix Metallopeptidase 1 (MMP1) Biomarker Activity (AID 2283064). As to conditions: primary human foreskin fibroblasts; actives raise or lower the signal. The gist of the method: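 hDFCGF primary fibroblasts (human foreskin); chemical added; 24 h; MMP1 by ELISA; bidirectional fit vs DMSO.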

Read-out in assay [6]: Vascular cell adhesion molecule 1 (VCAM1), VCAM1 (gene 7412)
Kind of assay: BSK_hDFCGF_VCAM1: BioMAP Diversity Plus: hDFCGF Assay for Vascular cell adhesion molecule 1 (VCAM1) Biomarker Activity (AID 2283065).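 On AC50: VCAM-1 protein level quantified by ELISA after 24 h chemical exposure.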 To be noted: primary human foreskin fibroblasts; actives raise or lower the signal. An outline of the steps:
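Primary human foreskin fibroblasts (hDFCGF system) were dosed with chemical and VCAM-1 was measured by ELISA 24 h later. Bidirectional curve fitting used DMSO as negative control and activity baseline.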

Read-out in assay [7]: Plasminogen activator inhibitor-1 (PAI1), SERPINE1 (gene 5054)
Description: BSK_hDFCGF_PAI1: BioMAP Diversity Plus: hDFCGF Assay for Plasminogen activator inhibitor-1 (PAI1) Biomarker Activity (AID 2283066). As to conditions: primary human foreskin fibroblasts; actives raise or lower the signal. An outline of the steps: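 Human foreskin fibroblasts in the hDFCGF system were dosed with compound for 24 h; PAI-1 was quantified by ELISA. Bidirectional curve fitting used DMSO as negative control and baseline.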

Read-out in assay [8]: Intercellular Adhesion Molecule 1 (ICAM1), ICAM1 (gene 3383)
Description: BSK_KF3CT_ICAM1: BioMAP Diversity Plus: KF3CT Assay for Intercellular Adhesion Molecule 1 (ICAM1) Biomarker Activity (AID 2283067). To be noted: primary human keratinocytes with fibroblasts; actives raise or lower the signal. The gist of the method: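 Human keratinocyte plus foreskin fibroblast primary co-culture was exposed to chemical for 24 h. ICAM-1 was then quantified by ELISA, and the data were fit bidirectionally against DMSO as the negative control and baseline.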

Read-out in assay [9]: Interferon-gamma inducible Protein 10 (IP10), CXCL10 (gene 3627)
Description: BSK_KF3CT_IP10: BioMAP Diversity Plus: KF3CT Assay for Interferon-gamma inducible Protein 10 (IP10) Biomarker Activity (AID 2283068). To be noted: primary human keratinocytes with fibroblasts; actives raise or lower the signal. An outline of the steps:
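ELISA read-out of IP-10 after 24 h chemical dosing of human skin primary co-culture (keratinocytes, foreskin fibroblasts). Gain or loss of signal relative to DMSO, bidirectional curve fit.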

Assay [10] in a line: BSK_KF3CT_SRB: Viability Assessment in the BioMAP Diversity Plus: KF3CT Assay (AID 2283069).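 Further: fitted for both signal gain and loss against DMSO baseline.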 To be noted: primary human keratinocytes with fibroblasts. The gist of the method: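 Keratinocytes co-cultured with foreskin fibroblasts (human primary); chemical added, 24 h; fix 10% TCA, stain 0.1% SRB, A560. Bidirectional fit vs DMSO.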
Read-out in assay [11]: Interleukin-1 alpha (IL1a), IL1A (gene 3552)
Description: BSK_KF3CT_IL1a: BioMAP Diversity Plus: KF3CT Assay for Interleukin-1 alpha (IL1a) Biomarker Activity (AID 2283070). As to conditions: primary human keratinocytes with fibroblasts; actives raise or lower the signal. The gist of the method: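 Chemicals were dosed onto co-cultured human keratinocytes and foreskin fibroblasts, IL-1a was quantified by ELISA at 24 h, and activity was fitted in both directions relative to DMSO controls.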

Read-out in assay [12]: TIMP metallopeptidase inhibitor 2 (TIMP2), TIMP2 (gene 7077)
Kind of assay: BSK_KF3CT_TIMP2: BioMAP Diversity Plus: KF3CT Assay for TIMP metallopeptidase inhibitor 2 (TIMP2) Biomarker Activity (AID 2283071). As to conditions: primary human keratinocytes with fibroblasts; actives raise or lower the signal. The gist of the method: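 Human primary keratinocyte/foreskin fibroblast co-culture dosed with chemical and sampled at 24 h. TIMP-2 levels quantified by ELISA; bidirectional fitting against DMSO negative control as baseline.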

Read-out in assay [13]: C-C motif chemokine 2 (Homo sapiens) (UniProt P13500)
Description: BSK_KF3CT_MCP1: BioMAP Diversity Plus: KF3CT Assay for Monocyte Chemoattractant Protein 1 (MCP1/CCL2) Biomarker Activity (AID 2283073). As to conditions: primary human keratinocytes with fibroblasts; actives raise or lower the signal. The gist of the method: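 Human keratinocyte plus foreskin fibroblast primary co-culture exposed to chemical for 24 h. MCP-1 levels measured by ELISA. Bidirectional curve fitting relative to DMSO negative control as baseline.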

Read-out in assay [14]: Matrix Metallopeptidase 9 (MMP9), MMP9 (gene 4318)
Description: BSK_KF3CT_MMP9: BioMAP Diversity Plus: KF3CT Assay for Matrix Metallopeptidase 9 (MMP9) Biomarker Activity (AID 2283074).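 On AC50: MMP9 protein level quantified by ELISA in the co-culture.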 As to conditions: primary human keratinocytes with fibroblasts; actives raise or lower the signal. An outline of the steps: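 Human keratinocyte/foreskin fibroblast co-culture; compound added; 24 h; MMP-9 by ELISA; bidirectional fit vs DMSO baseline.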

Read-out in assay [15]: urokinase plasminogen activator (uPA), PLAU (gene 5328)
Kind of assay: BSK_KF3CT_uPA: BioMAP Diversity Plus: KF3CT Assay for urokinase plasminogen activator (uPA) Biomarker Activity (AID 2283075). As to conditions: primary human keratinocytes with fibroblasts; actives raise or lower the signal. The gist of the method: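 ELISA readout of uPA, analyzed for signal gain or loss relative to DMSO, from a human primary keratinocyte–foreskin fibroblast co-culture measured 24 h after chemical treatment.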

Read-out in the next assay: CD40, CD40 (gene 958)
Kind of assay: BSK_LPS_CD40: BioMAP Diversity Plus: LPS Assay for CD40 Biomarker Activity (AID 2283076). As to conditions: primary human HUVEC with PBMC; actives raise or lower the signal. The gist of the method: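 Primary human umbilical vein endothelial cells co-cultured with peripheral blood mononuclear cells, LPS-stimulated, were dosed with chemical and read 24 h later. CD40 levels were measured by ELISA and fitted bidirectionally against DMSO as negative control and baseline.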

Read-out in assay [16]: E-selectin (Homo sapiens) (UniProt P16581)
Kind of assay: BSK_LPS_Eselectin: BioMAP Diversity Plus: LPS Assay for Eselectin Biomarker Activity (AID 2283077). As to conditions: primary human HUVEC with PBMC; actives raise or lower the signal. An outline of the steps: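 Human umbilical vein endothelial cells co-cultured with peripheral blood mononuclear cells under LPS stimulation; E-selectin measured by ELISA 24 h after chemical dosing. Activity fitted bidirectionally against DMSO as negative control and baseline.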

Read-out in assay [17]: Interleukin-8 (IL8), CXCL8 (gene 3576)
Kind of assay: BSK_LPS_IL8: BioMAP Diversity Plus: LPS Assay for Interleukin-8 (IL8) Biomarker Activity (AID 2283078). As to conditions: primary human HUVEC with PBMC; actives raise or lower the signal. The gist of the method:
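Human umbilical vein endothelial cells co-cultured with PBMC were stimulated with LPS; IL-8 levels were measured by ELISA 24 h after chemical dosing. Activity was fitted bidirectionally against DMSO as negative control and baseline.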

The nature of assay [18]: BSK_LPS_SRB: Viability Assessment in the BioMAP Diversity Plus: LPS Assay (AID 2283079).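 Further: total protein by sulforhodamine B absorbance as a cytotoxicity measure; measured one day after compound addition; fitted in both directions against DMSO so loss or gain of signal counts.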 As to conditions: primary human HUVEC with PBMC. The gist of the method: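 Human umbilical vein endothelial cells co-cultured with PBMC (LPS system) were dosed for 24 h. Total protein was stained with 0.1% sulforhodamine B after 10% TCA fixation, read at 560 nm, and fitted bidirectionally against DMSO baseline.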

Read-out in assay [19]: Interleukin-1 alpha (IL1a), IL1A (gene 3552)
Kind of assay: BSK_LPS_IL1a: BioMAP Diversity Plus: LPS Assay for Interleukin-1 alpha (IL1a) Biomarker Activity (AID 2283080). As to conditions: primary human HUVEC with PBMC; actives raise or lower the signal. An outline of the steps: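 Human umbilical vein endothelial cells co-cultured with peripheral blood mononuclear cells were LPS-stimulated and exposed to test chemicals for 24 h. IL-1 alpha was quantified by ELISA, with bidirectional curve fitting against DMSO as the negative control and baseline.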

E-selectin (Homo sapiens), sequence (P16581 whole entry, looked up): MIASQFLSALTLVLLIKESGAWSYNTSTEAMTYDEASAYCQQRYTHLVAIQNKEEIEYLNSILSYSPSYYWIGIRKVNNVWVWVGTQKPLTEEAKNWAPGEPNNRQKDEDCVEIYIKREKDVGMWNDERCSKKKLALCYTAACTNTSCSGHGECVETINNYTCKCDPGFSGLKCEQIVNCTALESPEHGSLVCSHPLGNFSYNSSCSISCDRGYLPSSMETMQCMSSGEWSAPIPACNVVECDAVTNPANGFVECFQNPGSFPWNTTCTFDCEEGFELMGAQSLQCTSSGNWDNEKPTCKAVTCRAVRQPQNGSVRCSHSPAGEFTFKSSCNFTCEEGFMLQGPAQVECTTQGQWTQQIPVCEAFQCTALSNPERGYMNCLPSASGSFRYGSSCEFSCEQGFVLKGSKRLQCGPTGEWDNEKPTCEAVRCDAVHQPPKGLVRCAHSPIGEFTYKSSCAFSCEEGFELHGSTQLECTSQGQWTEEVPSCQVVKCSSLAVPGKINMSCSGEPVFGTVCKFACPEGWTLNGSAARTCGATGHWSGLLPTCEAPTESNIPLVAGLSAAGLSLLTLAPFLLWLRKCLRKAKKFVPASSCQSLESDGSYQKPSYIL

Take `CCN=C1C=CC(=C(c2ccc(N(CC)CC)cc2)c2ccc(N(CC)CC)cc2)c2ccccc21`: the AC50 in assay [1] was 1.37 µM (active) and 1.28 µM (active); in assay [2], 331 nM (active); in assay [3] it was 1.42 µM (active) and 1.3 µM (active); in [4], 1.73 µM (active) and 1.47 µM (active); in assay [5] it was 1.29 µM (active) and 1.26 µM (active); in assay [6] it was 1.42 µM (active) and 854 nM (active). The half-maximal activity concentration (AC50) in assay [7] was 1.31 µM (active) and 1.23 µM (active); in assay [8], 3.19 µM (active) and 3.16 µM (active); in assay [9], 2.87 µM (active) and 2.44 µM (active); in assay [11], 2.69 µM (active) and 2.13 µM (active); in assay [12], 1.87 µM (active) and 1.66 µM (active); in assay [13] it was 3.2 µM (active) and 2.66 µM (active). The AC50 in [14] was 1.61 µM (active) and 1.54 µM (active); in assay [15] it was 2.62 µM (active) and 1.92 µM (active); with CD40, CD40 (gene 958), 244 nM (active) and 1.3 µM (active); in [16], 974 nM (active) and 574 nM (active); in assay [17] it was 782 nM (active) and 483 nM (active); in assay [18], 2.39 µM (active) and 2.33 µM (active). For the same molecule, the AC50 in assay [19] is 2.54 µM (active) and 1.43 µM (active). For the same molecule, the outcome in assay [2] and in [10] was inactive.

For the molecule `CCN(CC)c1ccc(C=O)cc1`, the outcome in assay [1], in assay [2], in [3], in assay [4], in [5] and in assay [6] was inactive. For the same molecule, the outcome in assay [7], in assay [8], in assay [9], in assay [10], in assay [11] and in [12] was inactive. Further, the outcome was “inactive” in [13]; “inactive” in assay [14]; “inactive” in [15]; “inactive” with CD40, CD40 (gene 958); “inactive” in [16]; “inactive” in assay [17]. Further, the outcome in assay [18] and in assay [19] was inactive.
